# Measured values from PubChem BioAssay (Tox21).
# Records with an inconclusive call do not appear. A number with no mark means an inactive call. Calls come from the whole dose curve; as a rule, active = well fitted cell-killing curve with a large enough effect in the repeat runs; inconclusive = weak or mixed curves, or effect the other way; inactive = flat fitted curve, though single readings scatter.
# Test: qHTS assay to identify small molecule antagonists of the androgen receptor (AR) signaling pathway using the MDA cell line in the presence of 0.5 nM R1881 - cell viability counter screen (AID 1259242); note: nearly all actives have a fitted effect of over 45% in size
# Conditions: MDA-kb2 viability, CellTiter-Fluor protease fluorescence, 16 h; series mostly up to 92.4 µM; viability change, negative = cytotoxic: at the top concentration
# In short: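 Cytotoxicity toward MDA-kb2 cells is measured by CellTiter-Fluor live-cell protease fluorescence after 16 hr compound exposure at 37C in the presence of 0.5 nM R1881 stimulator.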
# % is set by controls: 0 for no effect and ±100 for the full control effect.
row,Structure (SMILES),"viability change, negative = cytotoxic"
1,CC1OC(=O)C(C)OC1=O (configuration not stated),3.23%
2,CC(C)Cc1ccc(C(C)C(=O)OCc2ccccn2)cc1 (configuration not stated),1.53% [at 42.5 µM]
3,CCOc1ccc(O)cc1,-1.63%
4,CN1C[C@H]2c3ccccc3Oc3ccc(Cl)cc3[C@@H]2C1,4.54% [at 42.5 µM]
5,CC(=O)c1cccc([N+](=O)[O-])c1,1.94%
6,CC1CCC(=O)C1=O (configuration not stated),1.51%
7,O=C(O)c1ccco1,-2.49%
8,CN1Cc2cc(C(=O)N3CCC(C4CCNCC4)CC3)ccc2NC(CC(=O)O)C1=O (configuration not stated),2.31% [at 42.5 µM]
9,CCOc1ccc(N)c([N+](=O)[O-])c1,-16.5%
10,Nc1ccc([N+](=O)[O-])c(C(F)(F)F)c1,-10.5% [at 42.5 µM]
11,CCCCCCCCCCO[C@@H]1O[C@H](CO)[C@@H](O)[C@H](O)[C@H]1O,0.615%
12,O=P(O)(OCc1ccccc1)OCc1ccccc1,1.18%
13,C=CC1CC2C=CC1C2 (configuration not stated),1.77%
14,Brc1c2ccccc2c(Br)c2ccccc12,2.88% [at 8.39 µM]
15,Brc1c2ccccc2cc2ccccc12,-0.992%
16,O=C(OCCc1ccccc1)c1ccccc1,3.09%
17,CCC(CC)Nc1ccc(C)c(C)c1,1.02%
18,COc1ccc(C(=O)c2ccc(OC)cc2O)c(O)c1,-0.326%
19,c1ccc(C(O[C@H]2CCCN(CCc3ccc4c(c3)OCO4)C2)c2ccccc2)cc1,-1.07% [at 42.5 µM]
20,C[C@@H]1C[C@H]2[C@@H]3CCC4=CC(=O)C=C[C@]4(C)[C@@]3(F)[C@@H](O)C[C@]2(C)[C@@]1(O)C(=O)COC(=O)c1ccncc1,-3.06% [at 42.5 µM]
21,CCCCCCCCCOS(=O)(=O)O,-0.92%
22,C/C=C(/C(=C/C)c1ccc(OC(C)=O)cc1)c1ccc(OC(C)=O)cc1,-1.47% [at 42.5 µM]
